“And” between values parts separate entries of the source, which are not always exact repeats. Identical values can stand only once. Out of some 16,000 compounds screened, about 5,700 (36%) were called active. Roughly 24% stayed inconclusive and do not appear here. Calls come from the whole dose curve; as a rule, active = well fitted curve in the direction sought with a large enough effect; inconclusive = small, poorly fitted or top-dose-only effect, or effect the other way; inactive = no such curve, though single readings can be large or run the other way. Some of the results follow.
% is set by controls: 0 for no effect and ±100 for the full control effect.

The target of this assay is Cytochrome P450 1A2 (Homo sapiens) (UniProt P05177). The experiment in a line: Cytochrome panel assay with activity outcomes. The conditions noted are these: recombinant CYP, pro-luciferin dealkylation, luminescence, p450-cyp1a2; series mostly up to 57.1 µM.
Chain of Cytochrome P450 1A2 (Homo sapiens) (P05177 whole entry, looked up): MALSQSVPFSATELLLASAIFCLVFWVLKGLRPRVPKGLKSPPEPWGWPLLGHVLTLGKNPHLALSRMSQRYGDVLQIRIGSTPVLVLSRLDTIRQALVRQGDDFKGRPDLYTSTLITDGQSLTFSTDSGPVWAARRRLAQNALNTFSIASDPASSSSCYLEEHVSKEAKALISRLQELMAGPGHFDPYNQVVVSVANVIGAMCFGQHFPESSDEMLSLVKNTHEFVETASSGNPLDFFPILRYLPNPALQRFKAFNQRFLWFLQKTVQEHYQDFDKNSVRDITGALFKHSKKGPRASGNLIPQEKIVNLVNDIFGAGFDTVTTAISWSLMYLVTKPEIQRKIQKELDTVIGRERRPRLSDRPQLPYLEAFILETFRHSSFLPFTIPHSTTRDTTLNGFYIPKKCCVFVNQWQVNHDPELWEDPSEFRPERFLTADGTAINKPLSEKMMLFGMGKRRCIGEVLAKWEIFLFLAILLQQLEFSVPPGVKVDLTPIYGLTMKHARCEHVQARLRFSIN
One may read the AC50 as the concentration at which the activity in the assay is half-maximal. For the compound `Cc1n[nH]c(C)c1S(=O)(=O)N1CCOCC1`, the AC50 result was “inactive”. As to `N/C(=N\OC(=O)c1cc(-c2ccccc2)nc2ccccc12)c1ccc(Cl)cc1`, the AC50 was 11.2 µM (active). For the compound `COc1cc(CNCc2cccs2)ccc1OCC(=O)NC(C)(C)C`, the AC50 was 3.16 µM (active). As for `O=C(N/N=C/c1ccc([N+](=O)[O-])s1)c1ccccc1Br`, the AC50 was 15.8 µM (active). Still for that read-out and setting: the same measure for `N#C/C(=C\c1ccc(O)c(O)c1)C(=O)Nc1ccccc1`: 0.501 µM (active). Take `COc1ccc(CNc2ncncc2-c2cccnc2)c(OC)c1`: the AC50 is 3.16 µM (active). Turning to `CC1=NS(=O)(=O)c2cc(Cl)ccc2N1`, the concentration at half-maximal activity (AC50) is 3.16 µM (active) and 2 µM (active).

Consider `COc1cccc(Sc2cc(N3CCOCC3)nc(-c3ccccc3)n2)c1`, for which the AC50 is 2.51 µM (active). On the same count and under the same terms, next, `OC[C@@H]1O[C@@H](n2cnc3cncnc32)[C@@H](O)[C@H]1O`: “inactive”. `CC1=Nc2ccccc2/C1=C\c1nc(-c2ccc(C(F)(F)F)cc2)oc1O`: the AC50 is 0.891 µM (active). Consider `N[C@H](CCC(=O)NCC(=O)O)C(=O)O`, for which the AC50 entry was “inactive”.

Regarding `CCN1CCN(C(c2ccccn2)c2c(NC(=O)c3ccccc3)sc(C)c2C)CC1` (stereo not given), the AC50 result is “inactive”.

Turning to `O=c1c(-c2cc(F)cc(F)c2)nc2cnc(Oc3ccccc3)nc2n1C1CC1`, the half-maximal activity concentration (AC50) is 2.51 µM (active). Take `COc1ccc2c(c1OC)C(=O)OC2Nc1ncccc1C` (stereo not given): the AC50 entry is “inactive”.

`CNC(=O)[C@@H]1O[C@@H](n2cnc3c(N)ncnc32)[C@@H](O)[C@H]1O`: the AC50 result is “inactive”.

Regarding `CC(/C=N/n1c(-c2cccnc2)n[nH]c1=S)=C\c1ccccc1`, the AC50 was 0.141 µM (active). Turning to `c1ccc(CN(CC2=NCCN2)c2ccccc2)cc1`, the AC50 result is “inactive”. For the compound `O=C(CSCc1cccc(Cl)c1)NCc1ccc2c(c1)OCO2`, the AC50 is 3.16 µM (active). In the case of `Cc1ccc(-c2nn3c(C)nnc3c3ccccc23)cc1S(=O)(=O)NCCN1CCOCC1`, the AC50 entry was “inactive”. Same read-out and setting: the same measure for `O=C1Nc2ccc(F)cc2C12SCCS2`: 15.8 µM (active); for `COc1ccccc1CN1CC[C@@]2(CCCN(C(C)=O)C2)C1`: “inactive”; for `Cc1ccc(Cl)c(Nc2ccccc2C(=O)O)c1Cl`: “inactive”. On the same count and under the same terms, next, `Cc1ccc(NC(=O)CCC(=O)NNC(=O)c2ccco2)cc1C`: “inactive”; `CC(=O)N1CCC2(CCCN(Cc3ccccc3)C2)CC1`: “inactive”. Same read-out and setting: next, `COc1ccc2nc(NC(=O)CSc3nnc(C)s3)sc2c1`: 2.82 µM (active); `COC(=O)[C@@H]1C[C@H]1[C@@H](NC(=O)c1cccnc1)c1ccccc1`: 12.6 µM (active); `Clc1ccc(CO[C@@H](Cn2ccnc2)c2ccc(Cl)cc2Cl)cc1`: 0.1 µM (active). On to `Cc1c(/C=N/NC(=O)c2ccc3c(c2)OCO3)cnn1C`, for which the AC50 is 14.1 µM (active). Same read-out and setting: next, `O=C1C2=C(NC(=S)NC2c2ccc(Cl)cc2)NC(c2ccc(Cl)cc2)N1c1ccc(Cl)cc1` (stereo not given): 12.6 µM (active); `COc1ccc2cc(CCNC(=O)C3CC3)c(=O)[nH]c2c1`: 12.6 µM (active); `CCCCNC(=O)CSc1nc2ccccc2c(=O)n1CCNC(C)=O`: “inactive”. Same read-out and setting: the same measure for `COc1ccc(OC)c2[nH]c(=O)c(CCNC(=O)COc3ccccc3)cc12`: 11.2 µM (active).

Regarding `COc1ccc(CC(=O)O/N=C(\N)Cc2ccc(OC)cc2)cc1`, the AC50 entry is “inactive”. The same measure, in the same setting: next, `OC[C@@H]1O[C@@H](n2cnc3c(NC4CCCCC4)ncnc32)[C@@H](O)[C@H]1O`: “inactive”; `Cn1cccc1C(=O)N1CCC2(CCN(C(=O)Nc3cccc(F)c3)CC2)CC1`: “inactive”.

On to `COc1ccc(O[C@H]2C=C[C@@H](c3ccccc3)O[C@@H]2CO/N=C(\C)CCN2CCCCc3nc(C)c(C)cc32)cc1`, for which the activity, negative = inhibition was 0.173% [at 11.4 µM] (inactive). Consider `COc1ccc(NC(=O)N2CC3(CCN(C(C)=O)CC3)C2)cc1`, for which the AC50 entry is “inactive”. Same read-out and setting: the same measure for `C/C(CC(=O)NC1CCCC1)=N\NC(=O)Cc1cccs1`: “inactive”; for `c1ccc(C2CCC(N3CCC(N4CCCCC4)CC3)CC2)cc1` (stereo not given): “inactive”; for `COc1ccc(/C=N/N(C(C)=O)c2nc(-c3ccc(C)cc3)cs2)cc1`: 1.58 µM (active). On the same count and under the same terms, the same measure for `S=C(NCc1ccco1)N1CCN(C(c2ccccc2)c2ccccc2)CC1`: “inactive”. The same measure, in the same setting: next, `Cc1ccc(-c2cc(C(=O)NCc3ccco3)c3ccccc3n2)s1`: 6.31 µM (active).

Take `Cc1nn(CCc2n[nH]c(=S)n2-c2ccc(F)c(Cl)c2)c(C)c1[N+](=O)[O-]`: the AC50 result was “inactive”. Still for that read-out and setting: next, `N#Cc1cccc(-c2ccc3ncnc(NCc4ccccc4)c3c2)c1`: 0.1 µM (active).

With `COc1ccc(/C=C2\OC(=O)c3c(OC)cccc32)cc1OC`, the AC50 is 3.16 µM (active). Take `c1ccc(-c2n[nH]c(-c3ccccc3)c2-c2nc3ccccc3[nH]2)cc1`: the AC50 is 8.91 µM (active). Still for that read-out and setting: the same measure for `COc1ccc(C(C(=O)Nc2ccc(F)cc2)N(C(=O)Cn2nnc3ccccc32)C2CC2)cc1` (stereo not given): “inactive”; for `N#Cc1cccc(-c2nc(NCc3ccccc3)c3ccccc3n2)c1`: 0.398 µM (active).

As for `O=C(Cc1ccccc1)N/N=C/c1ccccc1OCc1ccc(Cl)cc1`, the half-maximal activity concentration (AC50) was 2.24 µM (active). Turning to `Cc1cnc(CNc2ncncc2-c2ccccc2C)cn1`, the half-maximal activity concentration (AC50) was 25.1 µM (active). `Fc1ccc(Cn2c(SCc3ccc(F)c(C(F)(F)F)c3)nnc2C(F)(F)F)cc1`: the AC50 result is “inactive”. The same measure, in the same setting: the same measure for `COc1cccc(Cn2c(=O)c(-c3cccc(C#N)c3)nc3cnc(N4CCN(C)CC4)nc32)c1`: “inactive”.

`CCOC(=O)c1cnc2ccc(C)cc2c1Sc1ccccc1C(=O)OC`: the AC50 is 3.55 µM (active). The same measure, in the same setting: next, `CN(C)CCCNC(=O)CCc1nc2ccccc2c(=O)[nH]1`: “inactive”; `O=c1c(-c2ccc(O)cc2)coc2cc(O)cc(O)c12`: 5.01 µM (active); `O=C(c1cc(C(F)(F)F)cc(C(F)(F)F)c1)N1CCC2(CCCN(Cc3nccs3)C2)CC1`: “inactive”. On the same count and under the same terms, next, `COc1ccc(CNc2ccnc(-c3ccccc3OC)n2)c(OC)c1`: 5.01 µM (active); `COc1ccc(NC(=O)CSc2nnc(CNC(=O)c3ccco3)n2-c2ccccc2OC)cc1`: “inactive”.

As for `COCCN(C(=O)Nc1ccc(OC)cc1OC)C1CCN(C(C)=O)CC1`, the AC50 result is “inactive”. Turning to `CCCCNC(=O)CSc1nc2cc(OC)c(OC)cc2c(=O)n1Cc1ccc(OC)cc1`, the AC50 result is “inactive”. Turning to `O=C(Nc1cccnc1)C1COc2ccccc2O1` (stereo not given), the AC50 is 11.2 µM (active). In the case of `CC(=O)c1cc(C)ccc1OC(=O)CCN1C(=O)C2C3c4ccccc4C(c4ccccc43)C2C1=O` (stereo not given), the concentration at half-maximal activity (AC50) was 15.8 µM (active). `Cc1nc(NC(=O)c2ccccc2)sc1-c1csc(Nc2ccc(Cl)cc2Cl)n1`: the AC50 result was “inactive”. Turning to `O=C(O)c1ccccc1OP(=O)(O)O`, the AC50 entry was “inactive”. In the case of `COCC(=O)N1CCC2(CC1)CCN(C(c1ccccc1)c1ccccc1)CC2`, the AC50 entry was “inactive”.

`O=C(CSc1nc2ccccc2s1)N1c2ccccc2Sc2ccc(C(F)(F)F)cc21`: the AC50 is 1.12 µM (active).

For the compound `CS(=O)(=O)N1CCC[C@@]2(CCN(C(=O)Nc3cccc(F)c3)C2)C1`, the AC50 entry was “inactive”.

`O=C(O)C1CC2(C1)CC(C(=O)O)C2` (stereo not given): the activity, negative = inhibition is -6.34% [at 2.29 µM] (inactive).

Regarding `CO[C@]1(NC(=O)CSCC#N)C(=O)N2C(C(=O)O)=C(CSc3nnnn3C)CS[C@H]21`, the AC50 entry was “inactive”.

For the compound `Cn1c(N)c(N=Nc2ccc(S(N)(=O)=O)cc2)c(=O)n(C)c1=O`, the activity, negative = inhibition is -12.8% [at 2.29 µM] (inactive). With `CCC(C)(NC(=O)c1ccccn1)C(=O)NC1CCCCC1` (stereo not given), the AC50 result was “inactive”. On to `CCOc1cc(NC(=S)Nc2cccc(C)c2)c(OCC)cc1NC(=O)CC(C)C`, for which the half-maximal activity concentration (AC50) is 5.01 µM (active). Take `Cc1oc(-c2cccc(Cl)c2)[n+]([O-])c1C`: the AC50 is 4.47 µM (active).

`Cc1ccccc1CN1C2=NCCN2C(=O)C2=C1CCN(Cc1ccccc1)C2`: the activity, negative = inhibition was -2.99% [at 11.4 µM] (inactive).

With `COc1cccc(OC)c1OCCNC[C@@H]1COc2ccccc2O1`, the concentration at half-maximal activity (AC50) is 12.6 µM (active) and 25.1 µM (active). Take `Cc1ccc(Oc2cc(N3CCOCC3)nc(-c3ccccc3)n2)cc1`: the AC50 was 2.51 µM (active). With `CCOC(=O)c1oc2ccccc2c1NC(=O)c1ccc2c(c1)OCO2`, the half-maximal activity concentration (AC50) was 1 µM (active).

Turning to `Cc1c2c(nc3c(C(=O)NC4CCCC4)cnn13)CCCC2`, the half-maximal activity concentration (AC50) was 2.82 µM (active). As for `CC1(C)Cc2ccccc2C(NNC(=O)c2ccncc2)=N1`, the AC50 is 10 µM (active). On the same count and under the same terms, the same measure for `O=C(Cc1ccccc1I)Nc1ccccc1`: 12.6 µM (active). Take `COc1ccc(C2(C(=O)N3CCOCC3)CCCC2)cc1`: the AC50 entry is “inactive”. Same read-out and setting: next, `Oc1ccccc1CNn1cnnc1`: “inactive”; `COc1ccc(-c2nc3cnc(N(C)C)nc3n(Cc3cccs3)c2=O)cc1`: 1.58 µM (active); `CCCC[C@@H]1C[C@H]1C(NC(=O)c1cccs1)c1ccc(Cl)cc1` (stereo not given in full): 1 µM (active).

On to `COc1ccc(NC(=O)CCSc2cc(C)c3ccccc3n2)cc1`, for which the concentration at half-maximal activity (AC50) was 7.08 µM (active). For `C(=C\c1nnc(-c2cccs2)o1)/c1ccccc1`, the concentration at half-maximal activity (AC50) is 2.51 µM (active).

For the compound `COCCn1c(=O)c(-c2ccccc2)nc2cnc(Oc3ccc(OC)cc3)nc21`, the AC50 was 1.26 µM (active). Regarding `COC(=O)C(NNc1ccccc1)(NC(=O)c1ccccc1F)C(F)(F)F` (stereo not given), the AC50 result was “inactive”. The same measure, in the same setting: the same measure for `O=C1OCC(c2ccccc2)=C1c1ccc(S(=O)(=O)N2CCOCC2)s1`: 25.1 µM (active); for `COC(=O)c1sccc1NC(=O)CN(C)NS(=O)(=O)c1ccc(F)cc1`: 11.2 µM (active).

Take `C[C@H](CCC(=O)NCC(=O)O)[C@H]1CC[C@H]2[C@H]3[C@@H](C[C@@H](O)[C@]12C)[C@]1(C)CC[C@H](O)C[C@@H]1C[C@@H]3O`: the AC50 entry was “inactive”.

On to `CCn1cc(C(=O)O)c(=O)c2cnc(N3CCNCC3)nc21`, for which the AC50 result is “inactive”.

Consider `CCC(CC)c1nnc(NC(=O)c2cccc(S(=O)(=O)N3CCc4ccccc43)c2)s1`, for which the AC50 entry is “inactive”.

As for `O=C(CCc1ccccc1)NNC(=O)c1ccco1`, the AC50 entry is “inactive”.

On to `CN(C)c1cc[n+](CC(=O)Nc2cc(C(F)(F)F)ccc2Cl)cc1`, for which the AC50 entry is “inactive”. Consider `CNC(=S)N1CCN(c2ccccc2OC)CC1`, for which the AC50 is 7.08 µM (active). Take `CCN(CC)C(=O)C(=O)N/N=C/c1cccc(Br)c1`: the AC50 is 10 µM (active). Still for that read-out and setting: next, `Cc1nc(-c2cccnc2)sc1C(=O)Nc1ccc(F)cc1F`: 4.47 µM (active); `Cc1nc(SCC(=O)NCCc2ccc(Cl)cc2)nc(C)c1C`: 20 µM (active). As for `O=c1c(-c2cccs2)nc2cnc(Oc3ccccc3)nc2n1C1CC1`, the AC50 is 2.51 µM (active).

The values above are taken from PubChem BioAssay AID1851 (National Center for Advancing Translational Sciences (NCATS), 2009).
